# From PubChem BioAssay (NCATS)
# “And” between values parts separate entries of the source, which are not always exact repeats. Equal values may be shown once. Unmarked numbers belong to inactive results. Results filed as inconclusive are left out. A call without a number means that no potency is given here. The source holds several records for some structures; these can differ, active in one and inactive in another. The source made the active and inactive calls. Unless noted, calls follow the shape of the dose curve; as a rule, active = well fitted curve in the direction sought with a large enough effect; inconclusive = small, poorly fitted or top-dose-only effect, or another doubt; inactive = no such curve, though single readings can be large; an effect the other way counts as inactive or inconclusive.
# Legend:
# [1] = tested on: UISO; experiment: qHTS assay to identify novel small-molecules to repurpose for Merkel cell carcinoma treatment (AID 1296009); conditions: MCC and control cell lines, CellTiter-Glo viability, 72 h; series mostly up to 46 µM; also: nearly all actives have a fitted effect of over 60% in size
# Summary of the method: (§1)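 Dose-response viability screen; 72 hr exposure at 37 degree celsius; CellTiter-Glo added, 10 min room temperature, luminescence read; RLUs scaled between no-cell and DMSO wells.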
# [2] = tested on: WaGa; experiment: as above; conditions: MCC and control cell lines, CellTiter-Glo viability, 72 h; series mostly up to 46 µM
# Summary of the method: as §1
# [3] = tested on: C33A; experiment: Primary qHTS to identify gynecologic anti-cancer compounds using libraries of approved drugs and bioactive compounds (AID 1345084); conditions: Gynecologic cancer cell panel viability, ATPlite luminescence, 48 h; series mostly up to 57.5 µM; also: nearly all actives have a fitted effect of over 55% in size
# Summary of the method: (§2)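 In this quantitative HTS, cell killing is estimated from loss of ATP-dependent luciferase light. Cells see five compound concentrations over a 48 h exposure.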
# [4] = tested on: CAOV3; experiment: as above; conditions: Gynecologic cancer cell panel viability, ATPlite luminescence, 48 h; series mostly up to 57.5 µM
# Summary of the method: as §2
# [5] = tested on: CASKI; experiment: as above; conditions: Gynecologic cancer cell panel viability, ATPlite luminescence, 48 h; series mostly up to 57.5 µM
# Summary of the method: as §2
# [6] = tested on: Es-2; experiment: as above; conditions: Gynecologic cancer cell panel viability, ATPlite luminescence, 48 h; series mostly up to 57.5 µM
# Summary of the method: as §2
# [7] = tested on: HeLa; experiment: as above; conditions: Gynecologic cancer cell panel viability, ATPlite luminescence, 48 h; series mostly up to 57.5 µM
# Summary of the method: as §2
# [8] = tested on: Hek293T; experiment: as above; conditions: Gynecologic cancer cell panel viability, ATPlite luminescence, 48 h, control line for the selectivity index; series mostly up to 57.5 µM
# Summary of the method: as §2
# [9] = tested on: JEG-3; experiment: as above; conditions: Gynecologic cancer cell panel viability, ATPlite luminescence, 48 h; series mostly up to 57.5 µM
# Summary of the method: as §2
# [10] = tested on: OV90; experiment: as above; conditions: Gynecologic cancer cell panel viability, ATPlite luminescence, 48 h; series mostly up to 57.5 µM
# Summary of the method: as §2
# [11] = tested on: PA-1; experiment: as above; conditions: Gynecologic cancer cell panel viability, ATPlite luminescence, 48 h; series mostly up to 57.5 µM
# Summary of the method: as §2
# [12] = tested on: SKOV3; experiment: as above; conditions: Gynecologic cancer cell panel viability, ATPlite luminescence, 48 h; series mostly up to 57.5 µM
# Summary of the method: as §2
# [13] = tested on: Tov-21-G; experiment: as above; conditions: Gynecologic cancer cell panel viability, ATPlite luminescence, 48 h; series mostly up to 57.5 µM
# Summary of the method: as §2
# [14] = tested on: Tov112D; experiment: as above; conditions: Gynecologic cancer cell panel viability, ATPlite luminescence, 48 h; series mostly up to 57.5 µM
# Summary of the method: as §2
# [15] = Drug repurposing screens with cells derived from glioblastoma tumor samples (AID 1345199); conditions: GBM patient neurospheres viability, ATP luminescence, 48 h; also: nearly all actives have a fitted effect of over 40% in size; also: potency is read from the fitted curve at half-maximal effect
# Summary of the method: (§3)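 Primary testing used CD133+ neurospheres from four GBM patients, seven concentrations, 48 h exposure and ATP-based viability; confirmation added three slower-growing patient lines.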
# [16] = tested on: astro; experiment: as above; conditions: viability, ATP luminescence, 48 h; series mostly up to 45.9 µM
# Summary of the method: as §3
# [17] = biological target: Nuclear receptor subfamily 1 group I member 2 (Rattus norvegicus) (UniProt Q9R1A7); experiment: qHTS assay for small molecule activators of the rat pregnane X receptor (rPXR) signaling pathway (AID 651751; call rule not given here); conditions: rPXR reporter cells, luciferase (One-Glo), 24 h
# Nuclear receptor subfamily 1 group I member 2 (Rattus norvegicus), sequence (Q9R1A7 whole entry, looked up): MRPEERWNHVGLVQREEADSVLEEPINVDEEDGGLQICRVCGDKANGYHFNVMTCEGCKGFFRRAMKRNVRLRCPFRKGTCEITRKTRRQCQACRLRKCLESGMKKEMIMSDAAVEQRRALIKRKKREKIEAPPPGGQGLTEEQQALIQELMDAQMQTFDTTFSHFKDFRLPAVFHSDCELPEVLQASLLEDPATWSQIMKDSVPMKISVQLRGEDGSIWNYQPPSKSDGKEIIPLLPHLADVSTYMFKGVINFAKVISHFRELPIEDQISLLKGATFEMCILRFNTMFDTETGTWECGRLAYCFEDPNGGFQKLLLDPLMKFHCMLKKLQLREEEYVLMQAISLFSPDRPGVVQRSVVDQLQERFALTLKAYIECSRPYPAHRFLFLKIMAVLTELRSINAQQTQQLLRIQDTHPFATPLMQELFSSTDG
# [18] = qHTS assay for small molecule activators of the human pregnane X receptor (PXR) signaling pathway (AID 720659; call rule not given here)
# [19] = at 45.9 µM (top of the series), tumour line B
# [20] = at 45.9 µM (top of the series), tumour line D
# [21] = at 46 µM (top of the series), tumour line A
# [22] = at 46.1 µM (top of the series), tumour line C
structure (smiles),measurement,setting,value
N[C@@H](Cc1cc(I)c(O)c(I)c1)C(=O)O,Potency,[1],inactive
same,Potency,[2],inactive
same,Potency,[3],inactive
same,Potency,[4],inactive
same,Potency,[5],inactive
same,Potency,[6],inactive
same,Potency,[7],inactive
same,Potency,[8],inactive
same,Potency,[9],inactive
same,Potency,[10],inactive
same,Potency,[11],inactive
same,Potency,[12],inactive
same,Potency,[13],inactive
same,Potency,[14],inactive
same,"activity, negative = cell killing",[15]; [19],3.22%
same,"activity, negative = cell killing",[15]; [20],2.54%
same,"activity, negative = cell killing",[15]; [21],14.8%
same,"activity, negative = cell killing",[15]; [22],3.63%
same,Potency,[16],inactive
CN(C(=O)C(Cl)Cl)c1ccc(OC(=O)c2ccco2)cc1,Potency,[1],inactive
same,Potency,[2],inactive
same,Potency,[3],inactive
same,Potency,[4],inactive
same,Potency,[5],inactive
same,Potency,[6],inactive
same,Potency,[7],inactive
same,Potency,[8],inactive
same,Potency,[9],inactive
same,Potency,[10],inactive
same,Potency,[11],inactive
same,Potency,[12],inactive
same,Potency,[13],inactive
same,Potency,[14],inactive
same,"activity, negative = cell killing",[15]; [19],-5.88%
same,"activity, negative = cell killing",[15]; [20],-16.9%
same,"activity, negative = cell killing",[15]; [22],-29.6%
same,Potency,[15]; tumour line A,35.5 µM (active)
same,Potency,[16],inactive
CC(C)(C)C(=O)OCOC(=O)C1N2C(=O)CC2S(=O)(=O)C1(C)C (stereo unspecified),Potency,[1],inactive
same,Potency,[2],inactive
same,Potency,[3],inactive
same,Potency,[4],inactive
same,Potency,[5],inactive
same,Potency,[6],inactive
same,Potency,[7],inactive
same,Potency,[8],inactive
same,Potency,[9],inactive
same,Potency,[10],inactive
same,Potency,[11],inactive
same,Potency,[12],inactive
same,Potency,[13],inactive
same,Potency,[14],inactive
same,"activity, negative = cell killing",[15]; [19],-8.27%
same,"activity, negative = cell killing",[15]; [20],-8.54%
same,"activity, negative = cell killing",[15]; [21],-19.2%
same,"activity, negative = cell killing",[15]; [22],-11.5%
same,Potency,[16],inactive
C[N+]1(C)CCC(OC(=O)C(O)(c2ccccc2)C2CCCC2)C1 (stereo unspecified),Potency,[1],inactive
same,Potency,[2],inactive
same,Potency,[3],inactive
same,Potency,[4],inactive
same,Potency,[5],inactive
same,Potency,[6],inactive
same,Potency,[7],inactive
same,Potency,[8],inactive
same,Potency,[9],inactive
same,Potency,[10],inactive
same,Potency,[11],inactive
same,Potency,[12],inactive
same,Potency,[13],inactive
same,Potency,[14],inactive
same,"activity, negative = cell killing",[15]; [20],-7.1%
same,"activity, negative = cell killing",[15]; [22],-3.15% and -15.3%
same,Potency,[15]; tumour line A,11.2 µM (active)
same,Potency,[16],inactive
CCCC(=O)O[C@]1(C(=O)COC(=O)CC)CC[C@H]2[C@@H]3CCC4=CC(=O)CC[C@]4(C)[C@H]3[C@@H](O)C[C@@]21C,Potency,[1],inactive
same,Potency,[2],inactive
same,Potency,[3],inactive
same,Potency,[4],inactive
same,Potency,[5],inactive
same,Potency,[6],inactive
same,Potency,[7],inactive
same,Potency,[8],inactive
same,Potency,[9],inactive
same,Potency,[10],inactive
same,Potency,[11],inactive
same,Potency,[12],inactive
same,Potency,[13],inactive
same,Potency,[14],inactive
same,"activity, negative = cell killing",[15]; [19],-1.31%
same,"activity, negative = cell killing",[15]; [20],-7.61%
same,"activity, negative = cell killing",[15]; [21],-4.97%
same,"activity, negative = cell killing",[15]; [22],15.1%
same,Potency,[16],inactive
CO[C@]1(NC(=O)CSC(F)F)C(=O)N2C(C(=O)O)=C(CSc3nnnn3CCO)CO[C@H]21,Potency,[1],inactive
same,Potency,[2],inactive
same,Potency,[3],inactive
same,Potency,[4],inactive
same,Potency,[5],inactive
same,Potency,[6],inactive
same,Potency,[7],inactive
same,Potency,[8],inactive
same,Potency,[9],inactive
same,Potency,[10],inactive
same,Potency,[11],inactive
same,Potency,[12],inactive
same,Potency,[13],inactive
same,Potency,[14],inactive
same,"activity, negative = cell killing",[15]; [19],4.83%
same,"activity, negative = cell killing",[15]; [20],-21.2%
same,"activity, negative = cell killing",[15]; [22],-14%
same,Potency,[16],inactive
CC1(C)S[C@@H]2[C@H](NC(=O)C(c3ccccc3)S(=O)(=O)O)C(=O)N2[C@H]1C(=O)O (stereo partly specified),Potency,[1],inactive
same,Potency,[2],inactive
same,Potency,[3],inactive
same,Potency,[4],inactive
same,Potency,[5],inactive
same,Potency,[6],inactive
same,Potency,[7],inactive
same,Potency,[8],inactive
same,Potency,[9],inactive
same,Potency,[10],inactive
same,Potency,[11],inactive
same,Potency,[12],inactive
same,Potency,[13],inactive
same,Potency,[14],inactive
same,"activity, negative = cell killing",[15]; [19],-7.89%
same,"activity, negative = cell killing",[15]; [20],-16.5%
same,"activity, negative = cell killing",[15]; [22],4.53%
same,Potency,[16],inactive
O=C(Oc1ccccc1)c1ccccc1O,Potency,[1],inactive
same,Potency,[2],inactive
same,Potency,[3],inactive
same,Potency,[4],inactive
same,Potency,[5],inactive
same,Potency,[6],inactive
same,Potency,[7],inactive
same,Potency,[8],inactive
same,Potency,[9],inactive
same,Potency,[10],inactive
same,Potency,[11],inactive
same,Potency,[12],inactive
same,Potency,[13],inactive
same,Potency,[14],inactive
same,"activity, negative = cell killing",[15]; [19],-4.53%
same,"activity, negative = cell killing",[15]; [20],13.5%
same,"activity, negative = cell killing",[15]; [21],-25.7%
same,"activity, negative = cell killing",[15]; [22],-8.91%
same,Potency,[16],inactive
same,max response,[17],9.53% and -0.74%
same,outcome,[18],inactive
O=C(COCCOCCOCC(=O)Nc1c(I)cc(I)c(C(=O)O)c1I)Nc1c(I)cc(I)c(C(=O)O)c1I,Potency,[1],inactive
same,Potency,[2],inactive
same,Potency,[3],inactive
same,Potency,[4],inactive
same,Potency,[5],inactive
same,Potency,[6],inactive
same,Potency,[7],inactive
same,Potency,[8],inactive
same,Potency,[9],inactive
same,Potency,[10],inactive
same,Potency,[11],inactive
same,Potency,[12],inactive
same,Potency,[13],inactive
same,Potency,[14],inactive
same,"activity, negative = cell killing",[15]; [19],-4.03%
same,"activity, negative = cell killing",[15]; [20],-4.14%
same,"activity, negative = cell killing",[15]; [22],15.8%
same,Potency,[16],inactive
O=C(O)CCCC[C@@H]1SC[C@@H]2NC(=O)N[C@@H]21,Potency,[1],inactive
same,Potency,[2],inactive
same,Potency,[3],inactive
same,Potency,[4],inactive
same,Potency,[5],inactive
same,Potency,[6],inactive
same,Potency,[7],inactive
same,Potency,[8],inactive
same,Potency,[9],inactive
same,Potency,[10],inactive
same,Potency,[11],inactive
same,Potency,[12],inactive
same,Potency,[13],inactive
same,Potency,[14],inactive
same,"activity, negative = cell killing",[15]; [19],-20.7%
same,"activity, negative = cell killing",[15]; [20],-14.6%
same,"activity, negative = cell killing",[15]; [22],-26%
same,Potency,[15]; tumour line A,17.8 µM (active)
same,Potency,[16],inactive
C1=CC2C3C=CC(C3)C2C1 (stereo unspecified),Potency,[1],inactive
same,Potency,[2],inactive
same,Potency,[3],inactive
same,Potency,[4],inactive
same,Potency,[5],inactive
same,Potency,[6],inactive
same,Potency,[7],inactive
same,Potency,[8],inactive
same,Potency,[9],inactive
same,Potency,[10],inactive
same,Potency,[11],inactive
same,Potency,[13],inactive
same,Potency,[14],inactive
same,"activity, negative = cell killing","[15]; at 91.6 µM (top of the series), tumour line A",-19.8%
same,"activity, negative = cell killing","[15]; at 91.6 µM (top of the series), tumour line B",-14.6%
same,"activity, negative = cell killing","[15]; at 91.6 µM (top of the series), tumour line D",-19.1%
same,"activity, negative = cell killing","[15]; at 99.2 µM (top of the series), tumour line C",15.3%
same,Potency,[16],inactive
same,max response,[17],2.57%
same,outcome,[18],inactive
Nc1ccc([N+](=O)[O-])c(C(F)(F)F)c1,Potency,[1],inactive
same,Potency,[2],inactive
same,Potency,[3],inactive
same,Potency,[4],inactive
same,Potency,[5],inactive
same,Potency,[6],inactive
same,Potency,[7],inactive
same,Potency,[8],inactive
same,Potency,[9],inactive
same,Potency,[10],inactive
same,Potency,[11],inactive
same,Potency,[13],inactive
same,Potency,[14],inactive
